Source: PubChem BioAssay
Sampled rows, rich in hits. Any-hit rate of the full collection: about 2.5%.
Cruzain inh Det – cruzain (T. cruzi) inhibition with detergent; purified cruzain, Z-FR-AMC fluorescence, 0.01% Triton; Potency, µM, usual class: inhibitors; 0.43% of 200,000 active; P25779; AID 1478; further: nearly all actives have a fitted effect of over 40% in size
Target sequence (P25779 123-467 limits assumed): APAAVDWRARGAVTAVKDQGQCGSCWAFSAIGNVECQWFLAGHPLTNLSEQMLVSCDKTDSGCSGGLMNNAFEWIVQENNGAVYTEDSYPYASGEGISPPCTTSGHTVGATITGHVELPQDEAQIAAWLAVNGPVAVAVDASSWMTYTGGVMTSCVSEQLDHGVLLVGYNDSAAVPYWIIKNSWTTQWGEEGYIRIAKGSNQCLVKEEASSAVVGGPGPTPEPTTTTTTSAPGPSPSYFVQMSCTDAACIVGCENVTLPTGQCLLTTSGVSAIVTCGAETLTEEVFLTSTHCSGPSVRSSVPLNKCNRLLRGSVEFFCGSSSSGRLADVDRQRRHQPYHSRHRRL
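Z-FR-AMC hydrolysis (2 uM substrate) by cruzain (1.5 nM) monitored kinetically at ex 360/em 450 nm after 15 min room-temperature compound exposure; 0.01% Triton X-100, pH 5.5, 5 mM DTT.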
Cruzain noTriton – cruzain (T. cruzi) inhibition without detergent; 2.3% of 200,000 active; P25779; AID 1476; purified cruzain, Z-FR-AMC fluorescence, no detergent; Potency, µM, hits mostly inhibitors; further: nearly all actives have a fitted effect of over 40% in size
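Detergent-free condition (0.00005% Triton X-100) in acetate buffer pH 5.5 with DTT. 1.5 nM enzyme and compound were pre-mixed 15 min, then 2 uM Z-FR-AMC substrate added; reaction progress from fluorescence change between first and third reads (60 s).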
Hits are given with their value; 0 = inactive; ? = inconclusive; ! = not confirmed by another sample. The call rests on the fitted dose curve; in most records, active means well fitted curve in the direction sought with a large enough effect; inconclusive means small, poorly fitted or top-dose-only effect, or another doubt; inactive means no such curve, though single readings can be large; an effect the other way counts as inactive or inconclusive.

SMILES	Cruzain inh Det	Cruzain noTriton
O=C(CNc1ccc2c(c1)OCO2)N/N=C\c1cn(Cc2ccc(F)cc2)c2ccccc12	0	?
O=C(Nc1ccc(O)c(-c2nc3ccccc3o2)c1)c1ccco1	0	0
Cc1cccnc1Nc1nc(-c2ccc(O)cc2)cs1	0	0
COc1ccccc1Nc1nc(-c2sc(NC(=O)C(C)(C)C)nc2C)cs1	0	0
Cc1cc(/C=C2/NC(=O)N(Cc3ccccc3F)C2=O)c(C)n1C(C)C	0	25µM
COc1cccc(NC(=S)/C(=C(\[O-])c2ccc(C)c([N+](=O)[O-])c2)[n+]2ccccc2)c1	0	25µM
CC(C)CCN1CC(O)=C(c2nc(-c3ccc(Cl)cc3)cs2)C1=N	0	25µM
COc1cc2ccccc2cc1C(=O)Nc1ccccc1N1CCN(S(C)(=O)=O)CC1	0	25µM
Cc1csc2nc(COC(=O)CNC(=O)c3ccccc3)cc(=O)n12	0	0
O=C(Nc1ccccc1C(F)(F)F)c1ncoc1-c1ccco1	0	0
Cc1cccc(-c2noc(C3CC(=O)N(c4ccc5c(c4)OCCO5)C3)n2)c1 (centres undefined)	0	0
Cc1cccc(-c2nc3c4ccccc4nc(N4CCN(c5cc(C)ccc5C)CC4)n3n2)c1	0	0
CCNc1ncc2nc(-c3ccc(F)cc3)c(=O)n(-c3ccc(OC)cc3)c2n1	0	0
CCOC(=O)Cn1c(=O)n(CC2CCCO2)c2nc(-c3c(F)cccc3Cl)nc(C(N)=O)c21 (centres undefined)	0	0
COc1cc(NC(=O)CN2C(=O)CN(C)C(=O)c3ccccc32)cc(OC)c1OC	0	0
CCOC(=O)c1c(-c2cccc([N+](=O)[O-])c2)csc1NC(=O)CCCOc1ccccc1OC	0	0
COc1cc([N+](=O)[O-])ccc1NC(=O)N1CCC2(CC1)Nc1cc(F)ccc1-n1cccc12	0	25µM
N#C/C(=C\c1cccc(Oc2ccc(C(F)(F)F)cc2[N+](=O)[O-])c1)c1nc2ccccc2[nH]1	0	0
CCOC(=O)CNCCC(=O)c1ccc(Br)cc1	25µM	10µM
COc1ccc(-c2cc(C(F)(F)F)n3nc(C(=O)O)c(Cl)c3n2)cc1OC	0	0
COCCNc1ncnc2ccc(-c3ccccc3C(F)(F)F)cc12	0	0
COc1ccccc1Cn1cc(C(=O)c2ccc(C)cc2)c(=O)c2cc3c(cc21)OCCO3	0	0
CCCC/C=C/C(NC(=O)c1ccc(-c2ccccc2)cc1)c1ccccc1 (centres undefined)	0	15.8µM
CCCc1cc(=O)oc2c(CN3CCCC3)c(O)ccc12	25µM	?
COc1ccc(C2=CSC3=C(C(=O)c4cccc(S(=O)(=O)N(C)C)c4)CCN23)cc1	0	25.1µM
SMILES	Cruzain inh Det	Cruzain noTriton
O=C(c1ccc(COc2c(F)c(F)c(F)c(F)c2F)o1)N1CCN(Cc2ccc3c(c2)OCO3)CC1	28µM	?
O=[N+]([O-])c1cc2c(cc1/C=N/Nc1nc(N3CCCC3)nc(N3CCCC3)n1)OCO2	0	0
COc1ccc(-c2cc(-c3cccs3)c(C#N)c(SCC(=O)NCc3ccccc3)n2)cc1	0	7.9µM
O=C(Nc1nc(-c2ccc(S(=O)(=O)N3CCCC3)cc2)cs1)C1COc2ccccc2O1 (centres undefined)	0	10µM
CC1CCN(c2ccc(NC(=S)NC(=O)c3ccc(-c4cccc([N+](=O)[O-])c4)o3)cc2)CC1	0	?
COc1ccc(OC)c(Nc2nc(-c3sc(N)nc3C)cs2)c1	?	25.1µM
C=C1c2cccc(OC)c2O[C@H](C(=O)OCC)[C@@H]1CCC(C)C	0	?
Cc1ccc(Cn2c(C(=O)O)c(CNCc3ccccc3Cl)c3ccc(C)cc32)cc1	0	0
CN(C)c1ccc(NC(=O)Cn2c(SCc3ccc(F)cc3)nc3ccncc32)cc1	0	0
N#Cc1c(NC(=O)CCC(=O)O)sc2c1CCCC2	0	0
CCOC(=O)C(CC)Sc1nnc2c3cc(C)ccc3n(C)c2n1 (centres undefined)	0	?
COc1ccc2c(c1)c1c(c(=O)n(Cc3ccccc3)c(=O)n1CC(=O)Nc1c(C)cccc1C)n2C	0	0
Cc1ccc(NC2CC(=O)N(c3ccc(N4CCCCC4)cc3)C2=O)cc1 (centres undefined)	0	7.9µM
COc1ccc(CC(=O)Nc2c(C(=O)N3CCN(c4ccccc4F)CC3)oc3ccccc23)cc1OC	0	?
COC(=O)c1cc2sc(Cl)cc2n1CC(=O)NCCC(C)C	0	25µM
O=C(Nc1cccnc1Cl)C1c2ccccc2Oc2ccccc21	0	0
COc1cccc(N2CCN(C(=O)c3ccc4c(Cl)c5c(nc4c3)CCCC5)CC2)c1	0	0
O=C(Nc1ccccc1C(F)(F)F)c1cc2nc(-c3ccccc3)cc(-c3ccccc3)n2n1	0	0
Nc1nnc(SCC(=O)Nc2ccccc2C(F)(F)F)s1	0	0
CCCCNC(=O)c1ccc2c(=O)n(Cc3ccc(OC)cc3)c(=O)[nH]c2c1	0	0
Cc1ccc(-n2c(COc3c(C)cccc3C)nnc2SCC(=O)Nc2nccs2)cc1	0	25µM
COc1ccc(-c2cc(-c3ccccc3)nc(SCC(=O)Nc3ccccc3C)c2C#N)cc1	0	0
CCOC(=O)c1ccc2c(c1)N(Cc1ccc(F)cc1Cl)C(=O)c1ccccc1S2(=O)=O	0	10µM
COc1ccc(OC)c(NC(=O)CSC2=Nc3ccccc3C3=NC(CCC(=O)NCc4ccccc4)C(=O)N23)c1 (centres undefined)	0	0
COc1ccc2cc(CCNS(=O)(=O)c3ccc(C)cc3)c(=O)[nH]c2c1	0	0
SMILES	Cruzain inh Det	Cruzain noTriton
O=C(O)C12CC3(C(=O)O)CC(C(=O)O)(CC(C(=O)O)(C1)C3=O)C2=O	0	0
CCCn1c(C)nc2c(NCCO)nc(C)nc21	0	0
CCS(=O)(=O)N1Cc2ccccc2CC1C(=O)Nc1nc2ccc(C)cc2s1 (centres undefined)	0	13µM
CC1CCN(c2nnc(-n3cccc3CNc3cccc(F)c3)s2)CC1	0	0
CCc1nnc(NC(=O)c2ccc(COc3ccccc3)o2)s1	0	?
CCN(C(=O)c1c(C)oc2ncn(CC(C)C)c(=O)c12)c1cccc(Cl)c1	0	0
COC(=O)c1c(NC(=O)COC(=O)CNC(=O)C2CCCCC2)sc(C)c1C	4µM	10µM
O=C(COc1cccc(Cl)c1)Nc1nc(-c2ccc(S(=O)(=O)N3CCOCC3)cc2)cs1	0	12.6µM
COc1ccc(-c2cc(C(=O)OCC(=O)c3cccc(OC)c3)c3cccc(Cl)c3n2)cc1	0	0
CC(=O)c1c(C)oc2ccc(NS(=O)(=O)c3ccc(C(C)C)cc3)cc12	0	0
COC(=O)c1ccc(NC(=O)CNC(=O)C2CCCCC2)cc1	0	0
O=C(CSc1nc2ccccc2[nH]1)NC1CCCc2ccccc21 (centres undefined)	?	0
O=C(C1=C[C@@H]2[C@H]3C(=O)N(c4ccccc4Cl)C(=O)[C@H]3[C@@H](C(=O)c3ccc(Cl)cc3)N2C=C1)c1ccccc1	0	0
COc1ccc(C(C)NC(=O)c2ccccc2)cc1 (centres undefined)	0	0
COc1cc(OC)c2cc(-c3ccncc3)cnc2c1	0	0
Cc1cc(C)c2c(CC(=O)Nc3ccc(S(=O)(=O)N4CCCCC4)cc3)coc2c1	0	?
NC(=S)N/N=C/c1ccccc1OCCSc1ccc(Cl)cc1	1.41µM	1µM
CCCN(CCC)C(=O)SCC	0	0
